# Data published in PubChem BioAssay (EPA / NIEHS).
# Records with an inconclusive call do not appear. Calls of active or inactive are those of the source. Rule for the calls, unless noted: active = hit-call score of the fitted dose curve at least 0.9, where 1 is the maximum; inconclusive = response in the unintended direction; inactive = score below 0.9.
# Columns and labels:
# [1] = molecular target: Cellular tumor antigen p53 (Homo sapiens) (UniProt P04637); assay: TOX21_p53_BLA_p2_ratio: Tox21 HCT-116 p53 Agonism Beta-lactamase Assay, Ratio, Phase 2 (AID 2283592)
# Procedure, shortened: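 In this cell-based reporter format, HCT116 cells were dosed with chemicals delivered from DMSO by 217-fold dilution and incubated 16 h at 37C. Emission at 460 and 530 nm after 2 h CCF4-AM loading provided the ratio, fitted upward versus DMSO.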
# [2] = TOX21_p53_BLA_p3_viability: Viability Assessment in the Tox21 HCT-116 p53 Agonism Beta-lactamase Assay, Phase 3 (AID 2283593);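 note: cells exposed to compound for 16 h before reading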
# Procedure, shortened: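 HCT116 cells, 4000/well, dosed 5 h after plating by pin transfer (217-fold dilution from DMSO stock) and incubated 16 h at 37C, 5% CO2. Viability read as ATP luminescence with CellTiter-Glo after 30 min at room temperature.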
# [3] = molecular target: Cellular tumor antigen p53 (Homo sapiens) (UniProt P04637); assay: TOX21_p53_BLA_p3_ratio: Tox21 HCT-116 p53 Agonism Beta-lactamase Assay, Ratio, Phase 3 (AID 2283596)
# Procedure, shortened: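 HCT116 p53-bla cells (4000/well) given compound in DMSO (217-fold dilution) after 5 h, incubated 16 h at 37C. CCF4-AM substrate 2 h at room temperature; 460/530 nm emission ratio, gain fitted against DMSO.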
# [4] = TOX21_p53_BLA_p4_viability: Viability Assessment in the Tox21 HCT-116 p53 Agonism Beta-lactamase Assay, Phase 4 (AID 2283597);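 note: hits lower the luminescence signal meaning cytotoxicity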
# Procedure, shortened: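 We seeded HCT116 p53 reporter cells at 4000/well and waited 5 h. We then added compounds in DMSO at a 217-fold dilution and incubated for 16 h. Viability was read as CellTiter-Glo luminescence after 30 min at RT.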
# [5] = molecular target: Cellular tumor antigen p53 (Homo sapiens) (UniProt P04637); assay: TOX21_p53_BLA_p5_ratio: Tox21 HCT-116 p53 Agonism Beta-lactamase Assay, Ratio, Phase 5 (AID 2283599)
# Procedure, shortened: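 HCT-116 p53-bla cells (4000/well) plated 5 h, dosed with compound (217-fold DMSO dilution) for 16 h at 37 C; CCF4-AM substrate 2 h at room temperature. Activity is the 460/530 nm emission ratio (405 nm excitation), fitted in gain-of-signal direction versus DMSO.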
# [6] = molecular target: Cellular tumor antigen p53 (Homo sapiens) (UniProt P04637); assay: TOX21_p53_BLA_p4_ratio: Tox21 HCT-116 p53 Agonism Beta-lactamase Assay, Ratio, Phase 4 (AID 2283601)
# Procedure, shortened: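 HCT-116 p53 beta-lactamase reporter cells (4000/well) preincubated 5 h, then compound (217-fold dilution of DMSO stock) for 16 h at 37C. CCF4-AM substrate added 2 h at room temperature; 460/530 nm emission ratio fitted upward versus DMSO.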
# [7] = TOX21_p53_BLA_p5_viability: Viability Assessment in the Tox21 HCT-116 p53 Agonism Beta-lactamase Assay, Phase 5 (AID 2283600)
# Procedure, shortened: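 Compounds, pinned from DMSO at 217-fold dilution, were left on the cells for 16 h. The viability endpoint was ATP content measured by CellTiter-Glo luminescence, where falling signal reflects cytotoxicity.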
# [8] = CCTE_Harrill_HTTr_Viability_MCF7: CCTE's 6-hour Cell Viability Assessment for the High-Throughput Transcriptomics (HTTr) Platform, in MCF-7 cells cultured in DMEM + 10% fetal bovine serum, Harrill Lab (AID 2284010; active = hit-call score of the fitted dose curve at least 0.9, where 1 is the maximum; inactive = score below 0.9)
# Procedure, shortened: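 Membrane integrity was scored by high-content imaging of propidium iodide dye exclusion after a 6 h exposure across an eight-point dilution series. Data were fitted bidirectionally relative to DMSO as negative control and baseline.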
# [9] = CCTE_Harrill_HTTr_Apoptosis_MCF7: CCTE's 6-hour Apoptosis Assessment for the High-Throughput Transcriptomics (HTTr) Platform, in MCF-7 cells cultured in DMEM + 10% fetal bovine serum, Harrill Lab (AID 2284011; active = hit-call score of the fitted dose curve at least 0.9, where 1 is the maximum; inactive = score below 0.9)
# Procedure, shortened: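 Read-out: CellEvent Caspase 3/7 Green signal by high content imaging, gain-of-signal indicating apoptosis. MCF-7 cells, DMEM + 10% FBS, eight-point dilution series, 6 h exposure. Curves fitted bidirectionally relative to DMSO negative control.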
# [10] = CCTE_Harrill_HTTr_CellCount_MCF7: CCTE's Cell Proliferation Assessment for the High-Throughput Transcriptomics (HTTr) Platform, Harrill Lab (AID 2284012);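 note: cells exposed to compound for six hours; intended direction is loss of nuclei count meaning fewer cells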
# Procedure, shortened: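 MCF-7 cells were exposed for 6 h to an eight-point dilution series; Hoechst-labeled nuclei were counted by high content imaging. Curves were fitted bidirectionally against DMSO as negative control and baseline, with signal loss indicating reduced cell count.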
# Chain of Cellular tumor antigen p53 (Homo sapiens) (P04637 whole entry, looked up): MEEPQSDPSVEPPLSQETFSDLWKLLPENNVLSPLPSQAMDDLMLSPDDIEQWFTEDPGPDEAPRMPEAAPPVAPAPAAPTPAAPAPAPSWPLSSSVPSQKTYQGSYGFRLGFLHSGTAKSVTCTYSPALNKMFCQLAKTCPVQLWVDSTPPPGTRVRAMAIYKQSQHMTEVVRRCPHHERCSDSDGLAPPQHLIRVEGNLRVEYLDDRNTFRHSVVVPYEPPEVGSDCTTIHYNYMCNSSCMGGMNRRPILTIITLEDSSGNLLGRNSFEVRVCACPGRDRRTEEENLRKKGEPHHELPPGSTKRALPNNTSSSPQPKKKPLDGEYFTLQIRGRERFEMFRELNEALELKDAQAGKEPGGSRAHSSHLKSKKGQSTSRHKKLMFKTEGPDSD
structure (smiles),measurement,setting,value
O=C(O)CCCc1ccccc1,outcome,[1],inactive
same,AC50,[2],36.2 µM (active)
same,outcome,[3],inactive
same,outcome,[4],inactive
same,outcome,[5],inactive
same,outcome,[6],inactive
NC(Cc1ccc(F)cc1)C(=O)O (configuration not stated),outcome,[1],inactive
same,outcome,[2],inactive
same,outcome,[3],inactive
same,outcome,[4],inactive
same,outcome,[5],inactive
same,outcome,[6],inactive
c1ccc([C@H]2CN3CCSC3=N2)cc1,outcome,[1],inactive
same,outcome,[2],inactive
same,outcome,[3],inactive
same,outcome,[4],inactive
same,outcome,[5],inactive
same,outcome,[7],inactive
same,outcome,[6],inactive
same,outcome,[8],inactive
same,outcome,[9],inactive
same,outcome,[10],inactive
N[C@@H](Cc1cc(I)c(O)c(I)c1)C(=O)O,outcome,[1],inactive
same,outcome,[2],inactive
same,outcome,[3],inactive
same,outcome,[4],inactive
same,outcome,[5],inactive
same,outcome,[6],inactive
CCN(CC)CCSC(=O)C(c1ccccc1)c1ccccc1,outcome,[1],inactive
same,outcome,[2],inactive
same,outcome,[3],inactive
same,outcome,[4],inactive
same,outcome,[5],inactive
same,outcome,[7],inactive
same,outcome,[6],inactive
O=C(NN=Cc1ccc([N+](=O)[O-])o1)c1ccc(O)cc1,AC50,[1],10.2 µM (active)
same,outcome,[2],inactive
same,AC50,[3],16.2 µM (active)
same,outcome,[4],inactive
same,AC50,[5],15.5 µM (active)
same,outcome,[7],inactive
same,outcome,[6],inactive
C=C(C)C(=O)OCCCC,outcome,[1],inactive
same,outcome,[2],inactive
same,outcome,[3],inactive
same,outcome,[4],inactive
same,outcome,[5],inactive
same,outcome,[6],inactive
Nc1ccn(C2CO[C@H](CO)O2)c(=O)n1 (some centres not stated),AC50,[1],5.86e-05 µM (active)
same,outcome,[2],inactive
same,AC50,[3],5.96e-05 µM (active)
same,outcome,[4],inactive
same,AC50,[5],0.000329 µM (active)
same,AC50,[6],0.0816 nM (active)
CCCCCCCCCCCCCCC[C@H](O)[C@@H](N)CO,outcome,[1],inactive
same,outcome,[2],inactive
same,outcome,[3],inactive
same,outcome,[4],inactive
same,outcome,[5],inactive
same,outcome,[6],inactive
NCCCNCCSP(=O)(O)O,outcome,[1],inactive
same,outcome,[2],inactive
same,outcome,[3],inactive
same,outcome,[4],inactive
same,outcome,[5],inactive
same,outcome,[7],inactive
same,outcome,[6],inactive
CC(C)NCC(O)c1ccc2ccccc2c1 (configuration not stated),outcome,[1],inactive
same,outcome,[2],inactive
same,outcome,[3],inactive
same,outcome,[4],inactive
same,outcome,[5],inactive
same,outcome,[6],inactive
Cc1c(N)nc(C(CC(N)=O)NCC(N)C(N)=O)nc1C(=O)NC(C(=O)NC(C)C(O)C(C)C(=O)NC(C(=O)NCCc1nc(-c2nc(C(=O)NCCCN[C@@H](C)c3ccccc3)cs2)cs1)C(C)O)C(O[C@@H]1O[C@@H](CO)[C@@H](O)[C@H](O)[C@@H]1O[C@H]1O[C@H](CO)[C@@H](O)[C@H](OC(N)=O)[C@@H]1O)c1cnc[nH]1 (some centres not stated),AC50,[1],0.286 µM (active)
same,outcome,[2],inactive
same,AC50,[3],0.301 µM (active)
same,outcome,[4],inactive
same,AC50,[5],0.43 µM (active)
same,AC50,[6],193 nM (active)
c1cnc2c(n1)CCCC2,outcome,[1],inactive
same,outcome,[2],inactive
same,outcome,[3],inactive
same,outcome,[4],inactive
same,outcome,[5],inactive
same,outcome,[6],inactive
CN1C(=O)CN2CCc3ccccc3C2c2cc(Cl)ccc21 (configuration not stated),AC50,[1],35.6 µM (active)
same,outcome,[2],inactive
same,AC50,[3],39.8 µM (active)
same,outcome,[4],inactive
same,AC50,[5],22.8 µM (active)
same,AC50,[6],33800 nM (active)
O=C(O)P(=O)(O)O,outcome,[1],inactive
same,outcome,[2],inactive
same,outcome,[3],inactive
same,outcome,[4],inactive
same,outcome,[5],inactive
same,outcome,[6],inactive
